BoNT A protease = inhibitors of Botulinum neurotoxin A light chain protease; inhibition, % at 10 µM; multiplex microsphere protease substrate cleavage, flow cytometry; hit rate 0.17% among 360,000; note: plate controls were buffer without enzyme for full effect and enzyme alone for no effect
Anthrax LF inh2 = anthrax lethal factor protease inhibition; multiplex microsphere protease cleavage assay, LF; inhibition, % at 10 µM; hit rate 0.12% among 360,000; AID 588501; note: plate controls were buffer without enzyme for full effect and enzyme alone for no effect
BoNT-F LC inh = blocks Botulinum neurotoxin F light chain protease; Multiplex microsphere protease cleavage assay, flow cytometry; inhibition, % at 10 µM; hit rate 0.22% among 360,000; AID 588497; in the data active = inhibition above about 35%, passing the limit was not always enough; inconclusive = no clear call, values can overlap the other calls; note: plate controls were buffer without enzyme for full effect and enzyme alone for no effect
Autofluor counter = counter-screen for toxin protease inhibitors: compound fluorescence; compound autofluorescence counterscreen, microsphere flow cytometry; hits give high values; fluorescence intensity (no concentration beside the values); hit rate 3.1% among 360,000; in the data active = fluorescence intensity above about 16000; inconclusive = no clear call, values can overlap the other calls
Active calls of the source: *; ? = inconclusive. Hits are enriched below; roughly 3.5% of the tested compounds scored in any of these assays. Cut-off read from the data, not from the text of the source, unless noted: active = inhibition above about 30%; inconclusive = no clear call, values can overlap the other calls; inactive = below that.

SMILES	BoNT A protease	Anthrax LF inh2	BoNT-F LC inh	Autofluor counter
O=C(Nc1ccc(Cl)cc1)N1CCCC1	0	-7	-3	22686*
COc1cc(C2SCC(=O)Nc3c2c(C)nn3-c2ccccc2)cc(OC)c1OC (stereo not given)	3	-2	4	19341*
O=C(c1ccco1)N1CCN(Cc2csc(-c3ccccc3Cl)n2)CC1	-1	-6	0	6364
CN1CCC(N2CCN(C3CN(Cc4ccc(F)cc4)S(=O)(=O)C3)CC2)CC1 (stereo not given)	0	5	-3	5786
COC(=O)CSc1nc2nc(C)c(Br)cc2[nH]1	0	-12	-1	9087
O=C(CN(C(=O)Cn1nnc(-c2ccc(F)cc2)n1)c1ccc(F)c(Cl)c1)NCC1CCCO1 (stereo not given)	0	-1	0	2166
CCN(CC)C(=O)CSc1nc2ccccc2c(=O)n1CC	0	0	2	2757
CC1CCC(NC(=O)c2cc3c(s2)CCCC3)CC1 (stereo not given)	-2	8	?	5577
CC(C)c1ccc2oc(-c3ccc(N)cc3)nc2c1	-7	-2	-8	21916*
Cc1ccc2c(c1)N(CC(=O)NC1CCCC1)C(=O)c1cccnc1O2	0	9	-10	6057
CCOC(=O)[C@]12CCC=C1N(Cc1ccc3c(c1)OCO3)C(=O)[C@H](CC(=O)NCC13CC4CC(CC(C4)C1)C3)C2	1	0	2	4123
O=C(Nc1ccc(N2CCOCC2)cc1)Nc1ccc(Cl)c(Cl)c1	-4	-8	-8	17169*
COc1ccc(Nc2nc(N)nc(CSc3nnc(C)s3)n2)cc1	-1	-4	-2	3284
O=C(Nc1ccc2nsnc2c1)c1ccc2c(c1)OCO2	-2	-3	-6	23719*
CCCN(CCC)CCNC(=O)c1cn(C)c(=O)c2c1c1ccccc1n2C	-6	2	?	4070
Cc1ccc(NC(=O)N2CCCC(c3ccccc3)C2)cc1 (stereo not given)	-1	13	-41	3817
CC1CCCC(NC(=O)CCn2c(=O)oc3ccccc32)C1C (stereo not given)	1	-4	0	22573*
Cc1cc(C)c2cc(CN(CCCO)S(=O)(=O)c3ccccc3F)c(=O)[nH]c2c1	-2	-5	12	3526
Cc1ccc(CN(C)C(=O)c2ccc(S(=O)(=O)N(C)c3ccccc3)cc2)o1	0	1	5	6153
Cc1cccc(NC(=O)CSc2nc3nc(C)cc(C)n3n2)c1	1	0	2	5136
CCC(=O)Nc1ccccc1C(=O)NC1CCCCC1	2	0	3	21479*
COc1ccc(S(=O)(=O)N2CCOCC2)cc1NC(=O)c1cccs1	-28	-12	-47	11844
O=C1c2ccccc2C(=O)c2c(NCc3cccnc3)cccc21	6	-9	0	8961
COc1ccc(C(CNC(=O)c2cccc(S(=O)(=O)N3CCOCC3)c2)N2CCCC2)cc1 (stereo not given)	-2	0	-2	8558
CCOc1ccccc1C(=O)OCC(=O)Nc1ncc(C(F)(F)F)cc1Cl	-6	0	-6	21522*
SMILES	BoNT A protease	Anthrax LF inh2	BoNT-F LC inh	Autofluor counter
CS(=O)(=O)N(CC(=O)O)c1ccc(Oc2ccccc2)cc1	0	-4	0	20680*
Cc1cccc(CS(=O)(=O)c2ncc(CO)n2C)c1	1	-22	0	4031
CCn1c(COc2ccccc2C)nnc1SCC(=O)Nc1ccc2c(c1)OCCO2	?	2	-2	20676*
c1ccc2c3c(cc(N4CCOCC4)c2c1)OC1(N2CCOCC2)CCCCC1O3 (stereo not given)	4	2	36*	4432
CN(Cc1ccccc1)C(=O)CCS(=O)(=O)c1ccc2c(c1)oc(=O)n2C	0	-2	1	5147
Cc1c(C(=O)Nc2cccc([N+](=O)[O-])c2)csc1-c1ccccc1	-1	-8	-4	16284*
CCN1C(=O)/C(=C\N2CCN(c3ccc(F)cc3)CC2)SC1=S	?	-1	-2	16210*
Clc1cccc(OCCN2CCOCC2)c1	0	-2	-3	16577*
COc1ccccc1-c1c(C)oc2c(CN3CCN(C)CC3)c(O)ccc2c1=O	?	-2	-2	21100*
Cc1nn(CC#N)c(=O)n1-c1ccccc1	0	4	-20	4673
Nc1cccc(Oc2ccc([N+](=O)[O-])cc2)c1	0	-7	0	4464
Clc1ccc(CSc2nnc(-c3ccncc3)s2)cc1	-1	6	-3	5659
COc1ccc(N2CCN(C(=O)CSc3ncccc3-c3nc4ccccc4[nH]3)CC2)cc1	3	5	-2	20130*
Nc1ccc(C#Cc2ccccc2)cc1	?	1	1	20219*
CCCCn1c(O)c(C(C)=NCCCN(CC)CC)c(=O)[nH]c1=O	0	-3	-4	23379*
Cc1ccc(S(=O)(=O)O)c(C)c1N1CCCC1=O	-3	2	-6	20761*
COCCCNC(=S)NNC(=S)Nc1ccc(F)cc1F	?	-1	0	21111*
Cc1ccc(-c2nnn(CC(=O)N(c3ccccc3F)C(C(=O)NCC3CCCO3)c3c[nH]c4ccccc34)n2)cc1 (stereo not given)	1	-6	0	16194*
CCOc1ccc(NC(=O)Cn2sc3nc(C)cc(C)c3c2=O)cc1	-1	-4	-14	?
COc1ccc(OC)c(NC(=O)CNC(=O)c2cccs2)c1	?	-5	1	21327*
CCc1ccc(CN2CCN(c3ncccn3)CC2)cc1	-1	8	44*	3994
CCOc1ccc(C(=O)Nc2cccc(C(=O)O)c2C)cc1Cl	-1	1	-9	2536
Clc1ccc(Cl)c(-c2nn3c(COc4ccccc4)nnc3s2)c1	0	-3	12	10331
CCC(C)[C@H](NC(=O)C1CC(=O)N(c2ccc(OC)cc2)C1)C(=O)NC1CCCC1 (stereo not given in full)	0	-2	5	5680
Cc1ccc(/C=C2\SC(=S)N(CC3CCCO3)C2=O)o1 (stereo not given)	?	0	?	3638
SMILES	BoNT A protease	Anthrax LF inh2	BoNT-F LC inh	Autofluor counter
CCn1c(SCC(=O)Nc2cc(C)on2)nnc1-c1ccc(S(=O)(=O)N2CCCC2)cc1	?	0	-1	20376*
Nc1cc(=O)[nH]c(SCC(=O)N2CCc3ccccc3C2)n1	0	0	1	20269*
Cn1cnc2nc3n(c2c1=O)CCC3	0	-2	2	16811*
Cc1ccc(-n2ncc3c2CC(C)(C)CC3NC(=O)CCc2ccc(=O)[nH]n2)cc1 (stereo not given)	-2	-2	2	4277
CCCc1cc(=O)[nH]c(SCCCCN2C(=O)c3ccccc3C2=O)n1	0	-2	-4	3340
Cc1nn2c(N3CCN(C)CC3)cc(C(C)(C)C)nc2c1-c1ccccc1	-1	-6	-4	5955
CC(C)=CCC[C@H](C)C[C@@H]1Cc2[nH][nH]c(=O)c2[C@H](c2ccc(F)cc2)O1	0	-8	-4	6355

Source: PubChem
